Unmarked numbers belong to inactive results. Results filed as inconclusive are left out. Calls of active or inactive are those of the source. Unless noted, the call rests on the fitted dose curve; in most records, active means well fitted curve in the direction sought with a large enough effect in the repeat runs; inconclusive means weak or mixed curves; inactive means no such curve, though single readings can be large; an effect the other way counts as inactive or inconclusive.

Experimental findings from PubChem BioAssay (Tox21) are described below.

Experiment [1] in a line: qHTS assay for small molecule agonists of the p53 signaling pathway (AID 651631; calls by dose curve; further: nearly all actives have a fitted effect of over 15% in size). The method in brief: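 Quantitative high-throughput format: 4,000 p53RE-bla HCT-116 cells/well, 5 h pre-incubation, 16 h compound exposure at 37 °C, 2 h room-temperature substrate step, fluorescence intensity measured.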
Background: qHTS replaces the single test concentration by a dilution series.

Experiment [2] can be described thus: qHTS assay for small molecule agonists of the p53 signaling pathway - cell viability (AID 651633; calls by dose curve;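 further: p53RE-bla HCT reporter cells with a stable beta-lactamase p53 reporter; series mostly up to about 83 µM; nearly all actives have a fitted effect of over 30% in size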). The method in brief:
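p53RE-bla cells were treated with compound for 16 hours at 37 C. Cytotoxicity was then measured as CellTiter-Glo luminescence after 30 min at room temperature.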

A short description of experiment [3]: qHTS assay for small molecules that induce genotoxicity in human embryonic kidney cells expressing luciferase-tagged ATAD5 - cell viability (AID 651634; calls by dose curve; further: nearly all actives have a fitted effect of over 25% in size). The method in brief:
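15.5 hr compound or vehicle exposure of HEK293T cells expressing luciferase-tagged ATAD5 at 37C; live-cell protease activity is read by fluorescence after 30 min of CellTiter-Fluor.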

Experiment [4] in a line: qHTS assay for small molecule disruptors of the mitochondrial membrane potential - cell viability (AID 720634; calls by dose curve;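 further: human HepG2 liver cancer cells; series mostly up to about 83 µM; nearly all actives have a fitted effect of over 20% in size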). The gist of the method:
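In this qHTS format, HepG2 cells plated overnight were pinned with compound, incubated 1 hr, and assayed for ATP luminescence with CellTiter-Glo after m-MPI dye addition.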

Experiment [5] is described as follows: qHTS assay for small molecule disruptors of the mitochondrial membrane potential (AID 720635). The method in brief:
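HepG2 cells exposed to compound 1 hr at 37C, then Mito-MPS dye 30 min. Ratio read of aggregate (540/590 nm) versus monomer (490/535 nm) fluorescence.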

The nature of experiment [6]: qHTS assay to test for compound auto fluorescence at 590 nm (red) in HepG2 cells (AID 720674). The method in brief: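 Fluorescence at 590 nm emission following 540 nm excitation was recorded from HepG2 wells one hour after compound transfer, with DMSO-only wells as vehicle and Rose Bengal sodium equivalency as the scale.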
Experiment [7] is described as follows: qHTS assay to test for compound auto fluorescence at 535 nm (green) in HepG2 cells (AID 720675).
Experiment [8] in a line: qHTS assay to test for compound auto fluorescence at 460 nm (blue) in HEK293 cells (AID 720678). The gist of the method:
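HEK293 cells (2,000 per well, medium with 10% dialyzed FBS) attached for 4-5 hr at 37C, then received compound and stood overnight at 37C, 5% CO2. Blue fluorescence was read at Ex/Em 405/460 nm and expressed relative to triamterene.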

Experiment [9] is described as follows: qHTS assay to test for compound auto fluorescence at 590 nm (red) in HEK293 cells (AID 720679). The method in brief:
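HEK293 cells (2,000/well, medium with 10% dialyzed FBS) attached for 4-5 hr at 37C, received 23 nL compound and were incubated overnight at 37C, 5% CO2. Red fluorescence was then read at 540/590nm Ex/Em, referenced to Rose Bengal sodium.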

Experiment [10] can be described thus: qHTS assay to test for compound auto fluorescence at 535 nm (green) in HEK293 cells (AID 720680).
Experiment [11] in a line: qHTS assay to test for compound auto fluorescence at 460 nm (blue) in HEK293 cell free culture (AID 720681). The method in brief: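 Compounds were added to cell-free DMEM with 10% FBS and fluorescence read directly. The blue channel used 405 nm excitation and 460 nm emission, with triamterene as the reference fluorophore.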
The nature of experiment [12]: qHTS assay to test for compound auto fluorescence at 535 nm (green) in HEK293 cell free culture (AID 720682). The gist of the method: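 Measurement is a direct plate read of green fluorescence (485 nm in, 535 nm out) after compound addition to serum-supplemented DMEM lacking cells, with fluorescein used to express intensities.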
A short description of experiment [13]: qHTS assay to test for compound auto fluorescence at 590 nm (red) in HEK293 cell free culture (AID 720683). The method in brief: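 Cell-free wells of DMEM with 10% FBS received compound, and intrinsic fluorescence was read at excitation/emission 540/590 nm. Values expressed as equivalence to Rose Bengal sodium.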
A short description of experiment [14]: qHTS assay to test for compound auto fluorescence at 460 nm (blue) in HepG2 cell free culture (AID 720685). The gist of the method: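 Cell-free plates of MEM plus 10% FBS received 23 nL compound or DMSO vehicle; blue-channel (405/460 nm) intensity scored against triamterene as reference fluorophore.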
The nature of experiment [15]: qHTS assay to test for compound auto fluorescence at 535 nm (green) in HepG2 cell free culture (AID 720686).
Experiment [16] is described as follows: qHTS assay to test for compound auto fluorescence at 460 nm (blue) in HepG2 cells (AID 720687). The gist of the method: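 HepG2 cells in MEM with 10% FBS, attached overnight at 37 C, were exposed to compound or DMSO for 1 hr at 37 C, 5% CO2. Blue fluorescence was read at 405/460 nm, with triamterene as reference fluorophore.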
Experiment [17] has as its target Glucocorticoid receptor (Homo sapiens) (UniProt P04150). The experiment in a line: qHTS assay to identify small molecule agonists of the glucocorticoid receptor (GR) signaling pathway (AID 720691; active means well fitted activation curve with a large enough effect in the signal ratio in the repeat runs, not every such curve was filed as active; the % refers to the signal ratio; further: potency means the concentration at half of the fitted maximal effect). The method in brief: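 Measures GR pathway activation through a GRE-beta-lactamase reporter stably integrated in HeLa cells, with 18 h compound treatment at 37 C and fluorescence detection using a FRET substrate.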

Experiment [18] shares this target. As to the kind of experiment: qHTS assay to identify small molecule antagonists of the glucocorticoid receptor (GR) signaling pathway (AID 720692; active means well fitted inhibition curve with a large enough effect in the signal ratio in the repeat runs, not every such curve was filed as active; the % refers to the signal ratio; further: potency means the concentration at half of the fitted maximal effect). The method in brief:
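Tox21 10K library screened in concentration-response for blockade of dexamethasone (5 nM final)-induced GRE-bla reporter activity in HeLa cells; 18 h treatment, fluorescence read.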

Experiment [19] can be described thus: qHTS assay for small molecules that induce genotoxicity in human embryonic kidney cells expressing luciferase-tagged ATAD5 (AID 651632). Further: nearly all actives have a fitted effect of over 15% in size. The gist of the method:
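Concentration-response screen for ATAD5 upregulation in HEK293T luciferase reporter cells; 16 hr treatment at 37C, then luminescence after 30 min with Amplite at room temperature.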

Experiment [20] in a line: qHTS assay to test for compound auto fluorescence at 590 nm (red) in HepG2 cell free culture (AID 720684). The gist of the method:
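Rose Bengal sodium served as the reference for red signal. Test compounds were dispensed into serum-containing MEM (10% FBS) without cells, and plates were read at 540/590 nm.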
On the % scale 0 is the no-effect control and ±100 the full control effect.

Chain of Glucocorticoid receptor (Homo sapiens) (P04150 whole entry, looked up): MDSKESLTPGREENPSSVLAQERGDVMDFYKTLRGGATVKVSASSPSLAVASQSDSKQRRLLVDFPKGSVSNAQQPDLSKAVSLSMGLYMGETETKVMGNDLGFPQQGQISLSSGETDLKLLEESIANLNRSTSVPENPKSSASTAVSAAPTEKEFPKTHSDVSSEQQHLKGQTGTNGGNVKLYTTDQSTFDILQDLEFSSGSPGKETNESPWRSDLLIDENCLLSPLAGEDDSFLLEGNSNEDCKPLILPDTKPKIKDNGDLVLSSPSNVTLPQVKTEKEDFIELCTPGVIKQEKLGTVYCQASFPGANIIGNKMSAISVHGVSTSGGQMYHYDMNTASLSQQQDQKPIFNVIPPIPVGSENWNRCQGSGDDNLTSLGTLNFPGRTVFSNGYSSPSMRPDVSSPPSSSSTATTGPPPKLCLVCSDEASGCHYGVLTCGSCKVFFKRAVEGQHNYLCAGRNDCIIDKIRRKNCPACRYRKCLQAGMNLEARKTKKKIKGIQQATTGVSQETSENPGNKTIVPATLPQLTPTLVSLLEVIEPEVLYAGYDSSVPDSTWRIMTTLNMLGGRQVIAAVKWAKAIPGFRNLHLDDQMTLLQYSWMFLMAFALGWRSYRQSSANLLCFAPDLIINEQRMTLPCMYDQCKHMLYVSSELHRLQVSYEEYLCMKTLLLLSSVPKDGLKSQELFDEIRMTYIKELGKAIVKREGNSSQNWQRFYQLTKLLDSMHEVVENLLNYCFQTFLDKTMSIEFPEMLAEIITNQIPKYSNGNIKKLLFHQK

In the case of `CC1=C(O)C(=O)OC1C` (stereo unspecified), the Potency result in experiment [1], in experiment [2], in experiment [3], in experiment [4], in [5] and in experiment [17] was “inactive” throughout. For the same compound, in [18], the Potency result is “inactive”. The compound was classed as inactive in experiment [6], in [7], in [8], in [9], in [10] and in experiment [11]. Besides, the outcome in [12], in experiment [13], in experiment [14], in experiment [15] and in experiment [16] was inactive.
Consider `C[C@]12CCC(=O)C=C1CC[C@@H]1[C@@H]2CC[C@@]2(C)[C@H]1CC[C@]2(O)C(=O)CO`, for which the Potency entry in [1], in experiment [19], in [2] and in experiment [3] was “inactive” throughout. Moreover, the compound was classed as inactive in [6], in experiment [7], in experiment [8], in experiment [9], in experiment [10] and in experiment [11]. Further, the result in [12], in experiment [13], in [20], in experiment [14] and in experiment [15] was inactive. The figures for the Potency in [17] and in experiment [18] were 12 µM (active) and 0.338 µM (active), respectively.
Consider `CCCOCCC`, for which the Potency entry in experiment [1], in experiment [19], in [2], in [3], in [17] and in experiment [18] was “inactive” in each case. The call in experiment [6], in experiment [8], in experiment [9], in experiment [10], in experiment [12] and in [13] was inactive. Also, the call in experiment [20], in experiment [14] and in experiment [16] was inactive.
For the compound `COc1ccccc1OCC(O)COC(N)=O` (stereo unspecified), the Potency result in [1], in experiment [19], in [2], in [3], in experiment [5] and in experiment [17] was “inactive” throughout. The fluorescence, relative to Rose Bengal in experiment [6] is -0.267% [at 18.6 µM]. In addition, the fluorescence, % of triamterene in [8] was 0.0837% [at 18.6 µM]. For the same compound, in [10], the fluorescence, % of fluorescein was -0.023% [at 18.6 µM]. Further, the fluorescence, % of fluorescent control was 0.143% [at 18.6 µM] in experiment [11], -0.113% [at 18.6 µM] in experiment [13], 0.0993% [at 18.6 µM] in [14] and 0.0352% [at 18.6 µM] in experiment [16]. Moreover, in experiment [12], the activity change was 0.0183% [at 18.6 µM]. Further, the fluorescence, % of Rose Bengal in experiment [20] was 0.679% [at 18.6 µM].
`COc1cc2c(cc1N)oc1ccccc12`: the Potency entry in experiment [1], in experiment [19], in experiment [2], in experiment [3], in experiment [17] and in [18] was “inactive” throughout. The result in [6], in experiment [7], in experiment [8], in [9], in [10] and in [11] was inactive. The result in experiment [12], in [14] and in experiment [16] was inactive.
Take `OCC(CBr)(CBr)CBr`: the Potency entry in experiment [1], in experiment [19], in experiment [2], in experiment [3], in [4] and in experiment [17] was “inactive” each time. Also, the Potency entry in experiment [18] is “inactive”. Also, the outcome in experiment [6], in experiment [8], in experiment [9], in [11], in experiment [12] and in experiment [20] was inactive. The outcome in [14] and in experiment [16] was inactive.
Turning to `NC(Cc1ccc(F)cc1)C(=O)O` (stereo unspecified), the activation in experiment [1] is -4.8% [at 8.3 µM]; in [19], 3.53% [at 8.08 µM]; in [17] it was -7.29% [at 6.9 µM]. The activity change, negative = cytotoxicity is 33% [at 8.08 µM] in [2] and -3.31% [at 8.08 µM] in experiment [4]. In addition, in experiment [3], the activity, negative = cytotoxicity is 10.7% [at 8.08 µM]. The fluorescence, relative to Rose Bengal in experiment [6] is 0.0373% [at 3.72 µM]. For the same compound, the fluorescence, % of triamterene in [8] was -0.105% [at 3.72 µM]. Also, the fluorescence, % of fluorescent control in [9] was 0.0934% [at 3.72 µM]; in experiment [13], 0.0018% [at 3.72 µM]; in experiment [14], -0.0373% [at 3.72 µM]; in [16] it was -0.0921% [at 3.72 µM]. The fluorescence, % of fluorescein in [10] was 0.0426% [at 3.72 µM]. In [12], the activity change was 0.0132% [at 3.72 µM]. Moreover, the fluorescence, % of Rose Bengal in experiment [20] is -0.117% [at 3.72 µM]. Further, the fluorescence, % of fluorescein control in [15] is -0.0064% [at 3.72 µM].
